# Measurements reported in the supplement of paper PMC8728848.
# About 410 targets per protein were measured; listed, in parts, are those with the strongest signals and a random draw of the rest.
# B1: PfulAvr4 (Pseudocercospora fuligena) (protein)
# chain: HHHHHHDYKDDDDKTYVQDKTPAFVCPAADIKTTKCLGPKDCLYPSPKTCNGYIQCSPADDSYLTGIIHEMPCPSGLLWNDNKKWCDWPENTTCGLVKSAGATEVDATKQGPTPGKYHG
# Tests used:
# Assay in all cases: glycan array binding signal (z-score within array); higher = stronger binding
# Conditions in all cases: glycan notation: IUPAC condensed, linker removed
# [1] = target: Fuc(a1-2)Gal(b1-3)GalNAc(b1-3)Gal
# Summary of the method: (§1)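 Glycan array data were curated from 3228 arrays in the Consortium for Functional Glycomics database and kept only where the protein sequence was available. Glycan names were converted to IUPAC-condensed notation, and columns mapping to the same glycan were averaged. The binding signal is a within-array Z-score, averaged across arrays of the same protein sequence at different concentrations or buffers and across linkers. Negative Z-scores can be read as non-binding.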
# [2] = target: Fuc(a1-2)Gal(b1-3)[Fuc(a1-4)]GlcNAc(b1-2)Man(a1-3)[Fuc(a1-2)Gal(b1-3)[Fuc(a1-4)]GlcNAc(b1-2)Man(a1-3)]Man(b1-4)GlcNAc(b1-4)GlcNAc
# Summary of the method: as §1
# [3] = target: Fuc(a1-2)Gal(b1-3)[Fuc(a1-4)]GlcNAc(b1-3)[Gal(b1-4)GlcNAc(b1-6)]Gal(b1-4)Glc
# Summary of the method: as §1
# [4] = target: Fuc(a1-2)Gal(b1-4)GlcNAc(b1-3)[Fuc(a1-3)[Gal(b1-4)]GlcNAc(b1-6)]Gal(b1-4)Glc
# Summary of the method: as §1
# [5] = target: Fuc(a1-2)Gal(b1-4)[Fuc(a1-3)]GlcNAc
# Summary of the method: as §1
# [6] = target: Fuc(a1-2)Gal(b1-4)[Fuc(a1-3)]GlcNAc(b1-2)[Fuc(a1-2)Gal(b1-4)[Fuc(a1-3)]GlcNAc(b1-4)]Man(a1-3)[Fuc(a1-2)Gal(b1-4)[Fuc(a1-3)]GlcNAc(b1-2)Man(a1-6)]Man(b1-4)GlcNAc(b1-4)GlcNAc
# Summary of the method: as §1
# [7] = target: Fuc(a1-2)[Gal(a1-3)]Gal(b1-3)GlcNAc(b1-2)Man(a1-3)[Fuc(a1-2)[Gal(a1-3)]Gal(b1-3)GlcNAc(b1-2)Man(a1-6)]Man(b1-4)GlcNAc(b1-4)GlcNAc
# Summary of the method: as §1
# [8] = target: Fuc(a1-2)[Gal(a1-3)]Gal(b1-4)GlcNAc(b1-6)GalNAc
# Summary of the method: as §1
# [9] = target: Fuc(a1-2)[GalNAc(a1-3)]Gal
# Summary of the method: as §1
# [10] = target: Fuc(a1-2)[GalNAc(a1-3)]Gal(b1-3)GalNAc(a1-3)[Fuc(a1-2)]Gal(b1-4)GlcNAc
# Summary of the method: as §1
# [11] = target: Fuc(a1-2)[GalNAc(a1-3)]Gal(b1-3)GlcNAc(b1-3)GalNAc
# Summary of the method: as §1
# [12] = target: Fuc(a1-2)[GalNAc(a1-3)]Gal(b1-4)GlcNAc
# Summary of the method: as §1
# [13] = target: Fuc(a1-2)[GalNAc(a1-3)]Gal(b1-4)GlcNAc(b1-3)[Fuc(a1-2)[GalNAc(a1-3)]Gal(b1-4)GlcNAc(b1-6)]GalNAc
# Summary of the method: as §1
# [14] = target: Fuc(a1-2)[GalNAc(a1-3)]Gal(b1-4)GlcNAc(b1-6)GalNAc
# Summary of the method: as §1
# [15] = target: Fuc(a1-2)[GalNAc(a1-4)]Gal(b1-4)GlcNAc
# Summary of the method: as §1
# Gal(a1-3)Gal(b1-4)GlcNAc = target: Gal(a1-3)Gal(b1-4)GlcNAc
# Summary of the method: as §1
# Gal(b1-2)Gal = target: Gal(b1-2)Gal
# Summary of the method: as §1
# [16] = target: Gal(b1-3)GalNAc(b1-3)Gal(a1-4)Gal(b1-4)Glc
# Summary of the method: as §1
# [17] = target: Gal(b1-3)GlcNAc(b1-2)Man(a1-3)[GlcNAc(b1-4)][Gal(b1-3)GlcNAc(b1-2)Man(a1-6)]Man(b1-4)GlcNAc(b1-4)GlcNAc
# Summary of the method: as §1
# [18] = target: Gal(b1-3)GlcNAc(b1-3)GalNAc
# Summary of the method: as §1
# [19] = target: Gal(b1-3)[Fuc(a1-4)]GlcNAc(b1-2)Man(a1-3)[Gal(b1-3)[Fuc(a1-4)]GlcNAc(b1-2)Man(a1-6)]Man(b1-4)GlcNAc(b1-4)[Fuc(a1-6)]GlcNAc
# Summary of the method: as §1
# [20] = target: Gal(b1-3)[Neu5Ac(a2-6)]GalNAc
# Summary of the method: as §1
# [21] = target: Gal(b1-4)GalNAc(b1-3)[Fuc(a1-2)]Gal(b1-4)GlcNAc
# Summary of the method: as §1
# [22] = target: Gal(b1-4)GlcNAc(b1-2)Man(a1-3)[Man(a1-6)]Man(b1-4)GlcNAc(b1-4)GlcNAc
# Summary of the method: as §1
# [23] = target: Gal(b1-4)GlcNAc(b1-2)Man(a1-6)[GlcNAc(b1-2)Man(a1-3)]Man(b1-4)GlcNAc(b1-4)GlcNAc
# Summary of the method: as §1
# [24] = target: Gal(b1-4)GlcNAc(b1-3)Gal(b1-3)GlcNAc
# Summary of the method: as §1
# [25] = target: Gal(b1-4)GlcNAc(b1-3)Gal(b1-4)GlcNAc(b1-2)[Gal(b1-4)GlcNAc(b1-3)Gal(b1-4)GlcNAc(b1-6)]Man(a1-6)[Gal(b1-4)GlcNAc(b1-3)Gal(b1-4)GlcNAc(b1-2)Man(a1-3)]Man(b1-4)GlcNAc(b1-4)GlcNAc
# Summary of the method: as §1
# [26] = target: Gal(b1-4)GlcNAc(b1-3)Gal(b1-4)GlcNAc(b1-2)[Gal(b1-4)GlcNAc(b1-3)Gal(b1-4)GlcNAc(b1-6)]Man(a1-6)[Gal(b1-4)GlcNAc(b1-3)Gal(b1-4)GlcNAc(b1-2)Man(a1-3)]Man(b1-4)GlcNAc(b1-4)[Fuc(a1-6)]GlcNAc
# Summary of the method: as §1
# [27] = target: Gal(b1-4)GlcNAc(b1-3)Gal(b1-4)GlcNAc(b1-3)Gal(b1-4)GlcNAc(b1-3)Gal(b1-4)GlcNAc(b1-3)Gal(b1-4)GlcNAc(b1-2)Man(a1-3)[Gal(b1-4)GlcNAc(b1-3)Gal(b1-4)GlcNAc(b1-3)Gal(b1-4)GlcNAc(b1-3)Gal(b1-4)GlcNAc(b1-3)Gal(b1-4)GlcNAc(b1-2)Man(a1-6)]Man(b1-4)GlcNAc(b1-4)[Fuc(a1-6)]GlcNAc
# Summary of the method: as §1
binder,measurement,setting,value
B1,glycan array binding signal (z-score),[1],-0.098
same,glycan array binding signal (z-score),[2],1.42
same,glycan array binding signal (z-score),[3],-0.112
same,glycan array binding signal (z-score),[4],-0.102
same,glycan array binding signal (z-score),[5],-0.091
same,glycan array binding signal (z-score),[6],0.683
same,glycan array binding signal (z-score),[7],-0.05
same,glycan array binding signal (z-score),[8],-0.112
same,glycan array binding signal (z-score),[9],-0.132
same,glycan array binding signal (z-score),[10],1.31
same,glycan array binding signal (z-score),[11],-0.06
same,glycan array binding signal (z-score),[12],-0.151
same,glycan array binding signal (z-score),[13],-0.133
same,glycan array binding signal (z-score),[14],-0.129
same,glycan array binding signal (z-score),[15],-0.135
same,glycan array binding signal (z-score),Gal(a1-3)Gal(b1-4)GlcNAc,-0.07
same,glycan array binding signal (z-score),Gal(b1-2)Gal,-0.01
same,glycan array binding signal (z-score),[16],-0.044
same,glycan array binding signal (z-score),[17],0.682
same,glycan array binding signal (z-score),[18],-0.105
same,glycan array binding signal (z-score),[19],0.612
same,glycan array binding signal (z-score),[20],0.215
same,glycan array binding signal (z-score),[21],-0.141
same,glycan array binding signal (z-score),[22],1.71
same,glycan array binding signal (z-score),[23],-0.136
same,glycan array binding signal (z-score),[24],-0.04
same,glycan array binding signal (z-score),[25],1.38
same,glycan array binding signal (z-score),[26],-0.13
same,glycan array binding signal (z-score),[27],0.048
